Screening results deposited in PubChem by National Center for Advancing Translational Sciences (NCATS).
IL-1B inflam inh – inflammasome signaling inhibition, IL-1 beta readout; hit rate 4.7% among 360,000; THP-1 LPS/ATP IL-1B secretion, AlphaLISA, 16 h; active compounds read low; activity change, % at 57.5 µM; in the data active = activity change below about -50%; inconclusive = mostly about -30% to -49%; also: % is scaled to controls: 0 for no effect and ±100 for the full control effect
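THP-1 cells pretreated 1 hr with compounds (up to 57.5 uM final), then stimulated with LPS (250 ng/mL final) plus ATP (1.25 mM final); secreted IL-1B measured by AlphaLISA after 16 hr, decreased signal indicating inhibition.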
VP16 counter – Gal4-VP16 reporter inhibition counter-screen. Drosophila S2 Gal4-VP16 UAS-luciferase, luminescence, 20 h. Potency, µM (series often up to 53.6 µM), for inactives: top-dose activity, negative = inhibition, actives largely listed as inhibitors. hit rate 3.5% among 310,000. AID 2546;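 also: Gal4-VP16 expression switched on by copper sulfate through the metallothionein promoter; potency is read from the fitted curve at half-maximal effect; % is scaled to controls: 0 for no effect and ±100 for the full control effect; nearly all actives have a fitted effect of over 50% in size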
RORgamma inh – blocks mouse ROR gamma transcriptional activity; hit rate 5.4% among 310,000; Drosophila S2 Gal4-RORgamma UAS-luciferase reporter, 20 h; P51450; Potency, µM (series often up to 53.6 µM), for inactives: top-dose activity change, negative = inhibition, usual class: inhibitors; AID 2551; also: potency is read from the fitted curve at half-maximal effect; % is scaled to controls: 0 for no effect and ±100 for the full control effect; nearly all actives have a fitted effect of over 60% in size
Target sequence (P51450 whole entry, looked up, the tested form may be a part): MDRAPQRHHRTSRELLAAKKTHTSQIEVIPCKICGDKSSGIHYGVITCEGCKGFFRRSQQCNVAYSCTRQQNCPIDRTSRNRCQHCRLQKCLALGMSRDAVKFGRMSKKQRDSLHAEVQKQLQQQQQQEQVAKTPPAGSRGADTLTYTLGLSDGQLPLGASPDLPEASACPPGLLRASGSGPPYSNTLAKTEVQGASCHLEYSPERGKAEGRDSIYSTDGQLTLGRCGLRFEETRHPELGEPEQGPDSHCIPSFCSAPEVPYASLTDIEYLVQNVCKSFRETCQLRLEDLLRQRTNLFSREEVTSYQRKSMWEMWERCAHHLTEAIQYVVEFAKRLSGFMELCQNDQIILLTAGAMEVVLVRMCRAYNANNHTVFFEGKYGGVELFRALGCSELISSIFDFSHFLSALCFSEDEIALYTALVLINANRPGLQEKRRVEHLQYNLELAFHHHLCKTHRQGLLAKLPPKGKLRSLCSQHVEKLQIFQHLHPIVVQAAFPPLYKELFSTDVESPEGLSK
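Schneider cells (Drosophila), stable Gal4 DBD–ROR gamma + UAS-luc; 1 hr cmpd preincubation; Cu2+ induction 700 uM final; 20 hr ambient; luminescence.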
MCF10A rerep – inducers of DNA re-replication in MCF 10A breast cells | AID 624296 | MCF 10A DNA re-replication, Hoechst nuclear intensity, 48 h | Potency, µM (titrated, usually from 46.1 µM), without a hit: at the highest dose activity, positive = re-replication, usual class: activators | hit rate 2.9% among 350,000; also: potency is read from the fitted curve at half-maximal effect; % of control where 0% means no effect; nearly all actives have a fitted effect of over 50% in size
SW480 rerep – inducers of DNA re-replication in SW480 colon cancer cells; hit rate 1.8% among 340,000; SW480 DNA re-replication, Hoechst DNA content imaging, 48 h; Potency, µM (series often up to 46.1 µM), without a hit: top-dose re-replication activation, most hits filed as activators; also: potency is read from the fitted curve at half-maximal effect; % of control where 0% means no effect; nearly all actives have a fitted effect of over 55% in size
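Hoechst fluorescence of nuclei (405 nm excitation, 500-530 nm emission) measured by plate-scanning imager after 48 hr compound exposure at 37 C; re-replication scored as increased number of nuclei with elevated intensity.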
* = called active by the depositor; ? = inconclusive; / = no result shown; [ ] = dose if it differs, or a comment. In the library only some 11% were active in any assay of this set; here they are far more common. Unless noted, calls follow the shape of the dose curve; as a rule, active = well fitted curve in the direction sought with a large enough effect; inconclusive = small, poorly fitted or top-dose-only effect, or another doubt; inactive = no such curve, though single readings can be large; an effect the other way counts as inactive or inconclusive.

SMILES | IL-1B inflam inh | VP16 counter | RORgamma inh | MCF10A rerep | SW480 rerep
Cc1ccc2nc(Cl)nc(-c3ccccc3)c2c1 | -12 | 2% | -23% | 4% | -4%
CCC(=O)c1cc(F)c(N2CCN(S(=O)(=O)c3ccccc3)CC2)cc1C | ? | -8% | 26% | 22% | ?
Cc1ccc2c(c1)c1c(n2CC(O)CNC2CCCC2)CCCC1 (centres undefined) | -90* | -4% | 1% | ? | ?
Cc1ccc(NC(=O)C[n+]2cc(-c3ccccc3)n3c2CCC3)cc1 | 0 | -1% | -3% | 7% | -17%
S=c1[nH]nc(COc2ccccc2)n1/N=C/c1ccco1 | 17 | -3% | 7.9µM* | 0% | -7%
CCCCNC(=O)C1(C)CCC(=O)N1CCc1c[nH]c2ccccc12 (centres undefined) | 7 | / | / | / | /
N/C(=N\OC(=O)c1ccc2c(c1)OCO2)c1ccncc1 | -54* | ? | 10µM* | -3% | -15%
CCN(CC)CC(=O)Nc1sc2c(c1C(=O)c1ccccc1OC)CCC2 | -53* | 10µM* | 4µM* | ? | ?
Cc1cc(N2C(=O)C(O)=C(C(=O)c3cc4ccccc4o3)C2c2ccc([N+](=O)[O-])cc2)no1 (centres undefined) | -7 | -4% | 42% | 1% | 2%
COc1ccc(-c2oc3ccccc3c2C(=O)OCc2ccccc2OC)cc1 | 11 | -2% | 13% | -1% | 6%
C#CC[N+]1(CC#Cc2cccc(C)c2)CCCCC1 | 11 | 2% | 1% | 2% | -2%
COc1ccc(/C=C/C(=O)NC(C)CCc2ccccc2)cc1OC (centres undefined) | -9 | -11% | 31% | 9% | ?
CCN(CC)CCOc1ncnc2c1oc1ccccc12 | -16 | 0% | 0% | ? | -15%
COc1ccc(/C=N/Nc2nc3ccccc3o2)cc1O | 10 | ? | 11µM* | 8% | -3%
Cc1cccc(NC(=S)/N=C(\N)Nc2nc(C)c3ccc(C)cc3n2)c1 | -6 | 3.5µM* | 1µM* | ? | 7.3µM*
O=C(Nc1ccc(N2CCOCC2)c(Cl)c1)c1cccc(F)c1 | -54* | ? | -11% | 1% | 1%
Fc1ccc(Nc2nc(N/N=C/c3ccco3)nc(N3CCCCC3)n2)cc1 | -7 | 5µM* | 2.8µM* | 17% | 20%
O=C(c1ccoc1)N1CCN(c2cc(-c3cccc(F)c3)nc3cc(-c4cccc(Cl)c4)nn23)CC1 | 25 | / | / | / | /
Cn1c(=O)c(-c2ccccc2)nc2cnc(N3CCOCC3)nc21 | / | -4% | 0% | / | /
COc1ccc(C(=O)N/N=C(\Cc2ncc[nH]2)c2ccccc2)cc1 | 42 | -13% | ? | ? | 9.2µM*
COc1ccccc1/C=C/C1(C(=O)NC2CCCC2)CC(=O)N1c1ccc(F)cc1 (centres undefined) | -89* | 6% | -13% | ? | 16µM*
CC(C)[C@@H](CC(=O)N[C@@H]1CCCC[C@H]1C(=O)N[C@H](CC(=O)N[C@@H](CCC(=O)O)CC(=O)O)Cc1ccccc1)NC(=O)C[C@H](Cc1c[nH]c2ccccc12)NC(=O)[C@@H]1CNCC[C@H]1N | / | -3% | -10% | / | /
Cc1cc(C)c(C(=O)N(C)C2CCCN(Cc3ccccc3F)C2)o1 (centres undefined) | -9 | -6% | 19% | -1% | -9%
COc1ccccc1CN(Cc1cc2c(C)ccc(C)c2[nH]c1=O)Cc1nnnn1Cc1ccco1 | -70* | / | 5%[0.365 µM] | ? | 13%
CCN(CC)CCNc1ncnc2c1sc1nc(N3CCOCC3)c3c(c12)CCCC3 | ? | ? | ? | 29% | 17%
SMILES | IL-1B inflam inh | VP16 counter | RORgamma inh | MCF10A rerep | SW480 rerep
COc1ccc2c(c1OC)c(=O)n1c3ccc(OC(C)C(=O)NCCN4CCOCC4)cc3c3ccnc2c31 (centres undefined) | ? | -20% | -8% | -5% | ?
Cc1ccc(-c2c[n+](CC(=O)Nc3ccccc3C)c3n2CCC3)cc1 | -53* | 4% | 1% | 4% | 3%
COc1ccc(-c2cc(C3CC3)nc3sc(C#N)c(N)c23)cc1 | -26 | -1%[0.365 µM] | -20% | 3.7µM* | 13µM*
Cc1cccc(NCc2nc3ccccc3n2Cc2ccccc2)c1 | -26 | ? | 1µM* | 44%[0.0737 µM] | -5%
COc1ccc(CCNC(=O)NC23CC4CC(CC(C4)C2)C3)cc1 | -16 | -7% | 26% | 0% | 7%
Cc1nc(SC(C(N)=O)c2ccccc2)c(C#N)c(C)c1C (centres undefined) | 17 | 13% | -1% | -6% | -7%[9.22 µM]
N#Cc1c(-c2cccc(F)c2)cc(-c2ccccc2)nc1Br | -6 | 1% | -6% | 16% | 0%
CCOC(=O)[C@]12CCC=C1N(Cc1ccco1)C(=O)[C@H](CC(=O)N1CCN(C(=O)c3ccco3)CC1)C2 | 36 | / | / | / | /
CC(C)(C)C(=O)NC(=S)Nc1ccccc1N1CCCC1 | 40 | ? | 20% | 9% | -11%
c1ccc2c(c1)CC/C2=N/Nc1nc2ccccc2[nH]1 | -108* | 5.6µM* | 1.1µM* | 23µM* | ?
COc1ccc(OC)c(NC(=O)CCCN2C(=S)NC(C)(C)CC2C)c1 (centres undefined) | 2 | 18µM* | 11µM* | 5% | 1%
CCSc1nnc(NC(=O)CSc2c(Cl)cccc2Cl)s1 | -1 | -24% | 11µM* | -12% | -3%
COc1ccc(NC(=O)Nc2cc(C(C)(C)C)on2)cc1OC | ? | ? | 25% | -16% | -6%
COc1ccc(C=CC(=O)c2ccc3cc(OC)c(OC)cc3c2)cc1OC | -98* | / | / | / | /
CC(C)C[C@@H](CN1CCC[C@@H]1CN1C(=S)NC[C@@H]1Cc1ccc(O)cc1)N1C[C@H](Cc2ccc(O)cc2)N(CCc2ccccc2)C1=S | -59* | / | / | / | /
COc1cccc(N2CCN(C(=O)CCNS(=O)(=O)c3ccc(F)c(F)c3)CC2)c1 | 25 | / | / | 3% | 7%
Cc1ccc(C(=O)Nc2ccccc2C(=O)N2CC(C)OC(C)C2)cc1 (centres undefined) | 17 | / | / | / | /
COc1ccc(C(=O)Cn2c(C(=O)/C=C/c3ccccc3)nc3ccccc32)cc1 | -27 | ? | 4µM* | ? | ?
O=C(Cn1cnc2cc([N+](=O)[O-])ccc2c1=O)Nc1cccc(S(=O)(=O)N2CCCCC2)c1 | -55* | / | / | ? | -31%
CC(C)C(=O)N[C@@H]1c2ccccc2CC[C@@H]1O | -22 | / | / | 29% | 17%
CNC(=O)CCc1nc(-c2ccc(C(C)(C)C)cc2)no1 | 0 | 7.1µM* | 0.32µM* | -13% | 0%
Cn1nc(N2CCN(S(=O)(=O)c3ccccc3)CC2)c(=O)n(C)c1=O | -4 | / | / | -21% | -4%
O=C(N/N=C/c1ccoc1)c1ccccc1 | 1 | -18% | 15% | -27% | -14%
Nc1nc(SCC(=O)Nc2ccc(Oc3ccccc3)cc2)n[nH]1 | 10 | 18µM* | ? | -4% | 9%
CCOC1=C2CN(S(=O)(=O)c3ccc(C)cc3)[C@H](c3cccc4ccccc34)C[C@H]2C(C#N)(C#N)C(C#N)(C#N)C1 | -26 | / | / | / | /
c1ccc(-c2oc3ncnc(NCCN4CCOCC4)c3c2-c2ccccc2)cc1 | -82* | -4% | -9% | -1% | -8%
